Screening data: PubChem BioAssay, several laboratories
Hits are enriched below; roughly 4.3% of the tested compounds scored in any of these assays.
FAS TE block: inhibitors of human fatty acid synthase thioesterase domain | inhibition, % at 15 µM | recombinant FAS-TE, OMFH fluorogenic substrate, fluorescence endpoint | 0.67% of 360,000 active;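 active means compounds whose normalised, plate-corrected inhibition of enzyme fluorescence in the single-dose primary screen is 50% or more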;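 further: 0% = DMSO with enzyme and 100% = substrate without enzyme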
NR3A LBD binder: modulates the human NR3A ligand-binding domain; NR3A LBD differential scanning fluorimetry, Tm shift; 0% = protein alone, 100% = glycine-bound protein; AID 1259313; Tm shift relative to glycine control, % at 25 µM; 2.5% of 340,000 active;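 active means melting temperature shift of at least 10% of the positive control shift, at one fixed dose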
ADAM10 inh: ADAM10 inhibition, QFRET primary screen. O14672. recombinant ADAM10, EDANS/DABCYL FRET peptide cleavage, 3 h. inhibition, % at 7 µM. 0.62% of 370,000 active;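 active means inhibition above a per-campaign cutoff equal to the mean of compounds falling between control-based bounds plus 3 SD, cut at about 20% in these data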;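 further: 0% = DMSO wells while the 100% control is not disclosed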
Target sequence (O14672 214-748 limits assumed): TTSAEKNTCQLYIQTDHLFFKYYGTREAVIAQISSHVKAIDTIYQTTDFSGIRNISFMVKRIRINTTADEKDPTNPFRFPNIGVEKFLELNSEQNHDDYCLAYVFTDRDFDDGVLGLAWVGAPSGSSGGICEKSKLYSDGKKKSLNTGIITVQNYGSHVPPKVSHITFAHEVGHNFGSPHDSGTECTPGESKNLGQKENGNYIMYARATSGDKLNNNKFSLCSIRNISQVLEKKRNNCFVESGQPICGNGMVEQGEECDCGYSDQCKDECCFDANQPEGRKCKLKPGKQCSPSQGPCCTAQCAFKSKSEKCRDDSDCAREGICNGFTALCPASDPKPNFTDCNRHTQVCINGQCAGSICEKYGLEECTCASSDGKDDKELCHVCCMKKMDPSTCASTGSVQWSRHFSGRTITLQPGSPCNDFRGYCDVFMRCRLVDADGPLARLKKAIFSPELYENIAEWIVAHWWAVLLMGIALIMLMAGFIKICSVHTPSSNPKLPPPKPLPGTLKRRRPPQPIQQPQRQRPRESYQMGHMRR
ADAM17 inh: inhibits human ADAM17; P78536; recombinant ADAM17, EDANS/DABCYL FRET peptide cleavage; inhibition, % at 6.95 µM; 0.83% of 370,000 active;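 active means inhibition above the mean of compounds lying between control limits plus 3 SD, set per campaign, cut at about 8.5% in these data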;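 further: 0% = DMSO-only wells as the low control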
sPLA2-III inh: Inhibits HGIII-sPLA2 liposome hydrolysis, primary screen; Q9NZ20; QFRET BODIPY PC-A2 liposome hydrolysis, fluorescence; inhibition, % at 12.2 µM; 0.56% of 370,000 active; AID 743126;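 active means inhibition above mean plus 3 SD of compounds lying within the high and low control bounds, cut at about 19% in these data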;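 further: 0% = median of test compound wells and 100% = no enzyme DMSO wells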
ADAM10 confirm: human ADAM10 inhibition, confirmation; ADAM10 QFRET peptide cleavage, EDANS fluorescence; shares compounds with ADAM10 inh; inhibition, % at 6.95 µM; 1% of 2,100 active;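 active means inhibition above about 20% chosen separately for each screening run, limit read from the data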;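 further: 0% = DMSO wells and 100% = marimastat wells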
ADAM17 counter: inhibits human ADAM17 in ADAM10 exosite counter-screen; 0.5% of 2,100 active; ADAM17 QFRET peptide cleavage, EDANS fluorescence; shares compounds with ADAM10 inh; AID 743214; inhibition, % at 6.95 µM;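 active means mean triplicate inhibition above the solvent-only control wells' mean plus 3 SD, cut at about 12% in these data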;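 further: 0% = DMSO wells and 100% = marimastat wells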
ADAM10 counter: counter-screen for ADAM17 exosite inhibitors: inhibitors of human ADAM10. shares compounds with ADAM17 inh. recombinant ADAM10, EDANS/DABCYL FRET peptide cleavage, 3 h. inhibition, % at 6.95 µM. 47% of 2,900 active. AID 743256;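 active means mean inhibition over the triplicate runs exceeds the activity threshold set in the earlier primary screen, cut at about 20% in these data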;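 further: 0% = DMSO wells and 100% = marimastat wells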
ADAM17 confirm: confirmation of inhibitors of human ADAM17. AID 743257. 65% of 2,900 active. inhibition, % at 6.95 µM. recombinant ADAM17, EDANS/DABCYL QFRET peptide cleavage. shares compounds with ADAM17 inh;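 active means mean inhibition across replicates above the hit cutoff set in the primary screen, cut at about 8.5% in these data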;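 further: 0% = DMSO wells and 100% = marimastat wells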
hGIII sPLA2 conf: human GIII-sPLA2 inhibition, confirmation | shares compounds with sPLA2-III inh | recombinant hGIII-sPLA2, BODIPY PC-A2 QFRET fluorescence | inhibition, % at 12.2 µM | 34% of 2,000 active | AID 743280;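 active means mean inhibition across triplicates above the hit cutoff set in the earlier primary screen, cut at about 19% in these data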;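 further: 0% = enzyme with DMSO and 100% = DMSO wells lacking enzyme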
535nm interf: counter-screen for HGIII-sPLA2 inhibitors: 535nm fluorescence interference. shares compounds with sPLA2-III inh. BODIPY FL product fluorescence interference, QFRET. inhibition, % at 12.2 µM. 8.5% of 2,000 active;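 active means average inhibition above the solvent-only control mean plus 3 SD, cut at about 6% in these data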;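 further: 0% = DMSO with substrate plus product and 100% = DMSO with substrate alone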
BODIPY interf DR: counter-screen for HGIII-sPLA2 inhibitors: 535nm fluorescence interference, dose response; AID 743455; 240 tested, under 10 active; BODIPY FL product fluorescence interference, cell-free; IC50, µM; shares compounds with sPLA2-III inh;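 active means IC50 at or below 10 µM; inactive means IC50 above 10 µM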
The depositor's hits bear a star; · = no result given.

SMILES	FAS TE block	NR3A LBD binder	ADAM10 inh	ADAM17 inh	sPLA2-III inh	ADAM10 confirm	ADAM17 counter	ADAM10 counter	ADAM17 confirm	hGIII sPLA2 conf	535nm interf	others
CCSc1ccc([C@@H]2[C@H]3C(=O)N(C)C(=O)[C@H]3[C@]3(C(=O)OC)CCCCN23)cc1	11.1	0.3	22.1*	17.8*	-21.5	3.3	0.6	-2.5	5.0	·	·
O=C(NC1CCCCN(Cc2cccc(Cl)c2)C1=O)c1ccc(COc2ccccc2)cc1 (configuration not stated)	·	·	12.6	10.5*	-13.1	·	·	15.1	11.4*	·	·
O=C(Nc1nnc(-c2ccccc2F)s1)C1CCN(S(=O)(=O)c2ccc(Cl)cc2)CC1	-1.7	-13.9	-10.2	-1.0	23.1*	·	·	·	·	-7.1	-8.3
COc1ccc(/C=C/S(=O)(=O)NCCc2ccccc2)c(CNC(=O)OC(C)(C)C)c1	·	·	8.9	2.2	-15.5	·	·	·	·	·	·
CCc1nc(N2CCN(C(=S)NCCCOC)CC2)c2c3c(sc2n1)CCCC3	27.0	-7.6	20.2*	14.0*	-20.1	4.0	1.8	13.4	7.5	·	·
CCC1(c2ccccc2)NC(=O)N(CC(=O)Nc2ccc(S(=O)(=O)N3CC(C)CC(C)C3)cc2)C1=O (configuration not stated)	39.4	7.2	21.1*	10.3*	-31.4	8.0	2.0	48.5*	23.7*	·	·
Cc1[nH]c(N=Nc2ccccc2)nc1N=Nc1ccccc1	11.4	-22.2	20.7*	5.4	24.9*	0.1	0.6	·	·	16.6	9.0*
CC(=O)NC(c1ccccc1)c1cc([N+](=O)[O-])c2cccnc2c1O (configuration not stated)	5.3	-6.7	14.9	-0.3	6.2	·	·	·	·	·	·
CCCCCCCCN1C(=O)[C@@H](CC(=O)N2CCOCC2)C[C@@]2(C(=O)OC)C1=C[C@H](C1CCCC1)O[C@@H]2C	·	·	12.3	3.5	-3.8	·	·	·	·	·	·
CCNC(=S)Nc1ccc(NC(=O)c2ccccc2O)cc1	-2.3	9.0	-69.0	-22.8	0.4	·	·	·	·	·	·
CCCCOc1ccccc1C(=O)NNC(=S)NC(=O)c1ccccc1[N+](=O)[O-]	2.5	-5.2	26.9*	8.5	42.7*	6.7	1.6	·	·	47.9*	-6.9	BODIPY interf DR=>122
CCN(CC)S(=O)(=O)c1ccc(C)c(NC(=S)NNC(=O)C2CC2)c1	-13.4	-2.0	23.6*	9.7*	19.8*	1.3	0.0	-4.6	1.5	23.1*	-5.6
CCCC[C@H]1C2CC(OC(=O)Nc3ccc4c(c3)OCO4)C(C2)[C@H]2CCCCN21 (some centres not stated)	·	·	2.1	-0.2	6.9	·	·	·	·	·	·
Oc1ccccc1-c1cc(-c2ccccc2)n[nH]1	3.6	-6.1	18.4	5.0	-38.4	·	·	·	·	·	·
CCNC(=O)COC(=O)c1ccc(-n2nc(C)cc2C)cc1	-2.2	-2.1	5.1	3.6	-2.7	·	·	·	·	·	·
Cc1ccc(NC(=O)C(OC(=O)c2ccc(NC(N)=O)cc2)c2ccccc2)cc1Cl (configuration not stated)	37.8	26.0*	31.8*	18.1*	-18.7	6.5	1.9	10.7	9.7*	·	·
Cc1cc(C)c(O)c(-c2n[nH]c3c2C(c2cccc(O)c2)N(Cc2ccco2)C3=O)c1 (configuration not stated)	3.3	0.1	36.7*	20.6*	23.8*	6.7	1.4	47.6*	23.0*	-49.2	0.2
Nc1cccc(Oc2c(F)c(F)c(Oc3cccc(N)c3)c(F)c2F)c1	33.5	22.8*	23.0*	9.2*	-20.6	3.9	0.7	40.8*	20.4*	·	·
CN(Cc1cn(Cc2ccccc2)nn1)S(=O)(=O)c1ccccc1Br	·	·	-1.4	-3.8	7.3	·	·	·	·	·	·
O=S1(=O)c2ccc(N3CC[C@H](O)C3)cc2O[C@H]2CCN1C2	·	·	-4.4	-6.5	4.4	·	·	·	·	·	·
CN1CC[C@@H]2CN(S(=O)(=O)c3ccccc3)[C@H](c3ccccc3Br)C[C@@H]21	·	·	-5.5	-2.5	-14.2	·	·	·	·	·	·
COc1ccc(-n2c(SCC(=O)NNC(=S)Nc3ccccc3)nc3ccccc3c2=O)cc1	·	·	25.5*	12.3*	35.9*	2.2	-0.1	12.3	8.6*	39.4*	4.3	BODIPY interf DR=>122
O=C(NCc1ccccc1)c1onc(CSc2ccccc2)c1C(=O)NCC1CC1	39.8	-5.7	25.3*	11.8*	-23.2	7.4	3.1	40.8*	21.8*	·	·
COc1cc(/C=C2\C(=O)ON=C2c2ccc(Cl)cc2)ccc1O	·	-19.6	-2.0	-3.2	-4.4	·	·	·	·	·	·
O=C(C1CCC(Cn2c(=S)[nH]c3ccccc3c2=O)CC1)N1CCN(c2ccccc2)CC1 (configuration not stated)	25.9	-2.8	24.9*	9.1*	-3.8	10.7	3.0	17.0	6.9	·	·
SMILES	FAS TE block	NR3A LBD binder	ADAM10 inh	ADAM17 inh	sPLA2-III inh	ADAM10 confirm	ADAM17 counter	ADAM10 counter	ADAM17 confirm	hGIII sPLA2 conf	535nm interf	others
O=C(c1ccccc1O)N1N=C(C(F)(F)F)CC1(O)c1ccc([N+](=O)[O-])cc1 (configuration not stated)	29.6	-1.2	26.9*	5.6	20.9*	1.4	-0.2	·	·	13.2	4.7
COC(=O)C1=C(C)N(Cc2ccccc2C(F)(F)F)C(=NCc2ccc(C(F)(F)F)cc2)NC1c1cccc(F)c1 (configuration not stated)	·	·	-6.0	-3.5	6.0	·	·	·	·	·	·
CC(C)C[C@H](NC(=O)c1[nH]cnc1C(=O)N[C@@H](C)C(=O)OC(C)(C)C)C(=O)OC(C)(C)C	7.3	-4.8	39.8*	25.0*	22.6*	5.8	0.6	33.0*	18.7*	-10.1	-29.9
COC(=O)[C@]12C[C@H](CC(=O)N3CCCC3)C(=O)N(Cc3cccc4ccccc34)C1=C[C@H](C1CCCC1)O[C@@H]2C	·	·	10.9	7.4	-9.3	·	·	·	·	·	·
O=C(Nc1cccc(OC(F)(F)F)c1)C1Cc2c(-c3ccc4c(c3)OCO4)ccnc2O1 (configuration not stated)	21.5	·	-0.8	2.8	-17.8	·	·	·	·	·	·
COC(=O)C[C@H]1CC[C@H]2[C@H](COc3ccc(NS(=O)(=O)c4ccccc4C)cc3C(=O)N2C)O1	·	·	-0.2	-0.5	1.9	·	·	·	·	·	·
